# Screening results from PubChem.
# This is a sample that favours compounds with a hit; in the whole collection about 3.4% have one here.
# Wnt bcat act: Wnt/beta-catenin pathway activation; activation, % at 9.35 µM; hit rate 1.2% among 300,000; Wnt/beta-catenin reporter cell assay, activator, plate reader; in the data active means activation above about 30%, passing the limit was not always enough; inconclusive means no clear call, values can overlap the other calls;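 further: 0% = neutral control wells and 100% = positive control wells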
# MITF act: activators of MITF-driven TRPM1 promoter activity in SK-MEL-5 cells; SK-MEL-5 TRPM1-promoter luciferase, 24 h; % of positive control, neutral wells = 0; activation, % at 12.5 µM; hit rate 0.75% among 300,000;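 active means mean activation of at least 80% with every replicate also reaching 80%; inconclusive means mean reaches 80% but some replicate falls short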;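 further: 0% = neutral control wells and 100% = parthenolide positive control wells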
# miR-122 sensor: miR-122 inhibition in Huh7 cells. hit rate 0.3% among 340,000. Huh7 miR-122 Renilla luciferase sensor, 48 h; neutral wells = 0, positive control = 100. activation (reporter increase), % at 12.5 µM;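 active means mean replicate activation score at least 90 and every replicate individually at or above 90; inconclusive means only one of the two criteria met; inactive means neither criterion met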;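 further: higher luciferase means less miR-122 activity so hits act as miR-122 inhibitors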
# HIV Env fusion: HIV envelope-mediated fusion inhibition; inhibition, % at 12.3 µM; HeLa-JRFL Env/CEM21 cell fusion, luciferase; hit rate 1.1% among 360,000; AID 651610;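 active means mean replicate inhibition score of at least 50 and every replicate individually at or above 50; inconclusive means only one of the two criteria met; inactive means mean below 50 and not all replicates reaching 50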;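 further: 0% = plate neutral controls and 100% = maraviroc near 300 nM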
# esBAF inh: SWI/SNF esBAF complex inhibition; mouse ES cells, Bmi1-luciferase knock-in reporter, 24 h; 100% = twice the neutral-well signal; reporter increase, % at 12.5 µM; hit rate 2% among 350,000; AID 602393; in the data active means activation above about 40%; inconclusive means no clear call, values can overlap the other calls;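 further: 0% = median of the plate's neutral control wells and 100% = double that signal; a rise in the Bmi1 reporter signal indicates esBAF inhibition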
# * = called active by the depositor; ? = inconclusive; . = no result given; ! = not active in a repeat; [ ] = remark or other dose.
SMILES,Wnt bcat act,MITF act,miR-122 sensor,HIV Env fusion,esBAF inh
Cc1ccc(S(=O)(=O)Nc2ccc3c(c2)CC(=O)N([C@H](C)CO)C[C@H](C)[C@@H](CN(C)Cc2ccccc2)O3)cc1,.,.,-9[16.7 µM],.,4
CCN1CCN(C(=O)c2cc(COc3ccc(C(C)=O)cc3OC)on2)CC1,38*,75,-4,-38,71*
CC(C)C[C@@H](CSc1ccc(Br)cc1)N1CCN(C)CCC1=O,12,81*,-3,4,44*
C[C@@H]1CN([C@@H](C)CO)C(=O)c2cccc(NS(=O)(=O)c3ccc(Cl)cc3)c2O[C@@H]1CN(C)Cc1ccc(C(F)(F)F)cc1,.,.,3[16.7 µM],?,0
Cc1ccccc1SCC(=O)OCC(=O)Nc1sccc1C(N)=O,0,5,.,13,.
CC(=O)c1ccc(NC(=O)CN(c2c(C)cccc2C)S(C)(=O)=O)cc1,4,32,.,-34,56*
O=C(Nc1ccc(S(=O)(=O)Nc2nccs2)cc1)c1cc(-c2ccccc2Cl)nc2ccccc12,-3,-7,104*,.,2
C[C@H](CO)N1C[C@H](C)[C@H](CN(C)S(=O)(=O)c2cccc(F)c2)Oc2cc(Br)ccc2S1(=O)=O,-4,.,-2,78*![16.7 µM],-2
O=C(C[C@H]1CC[C@@H]2[C@H](COC[C@@H](O)CN2C(=O)Nc2ccc(C(F)(F)F)cc2)O1)NCC1CC1,.,.,-8[16.7 µM],.,4
C#CCSc1nnc(-c2ccc(O)cc2)o1,46*,?,-14,-31,69*
Cc1cc(C)cc(C(=O)O/N=C(\N)c2ccc(Br)cc2)c1,.,21,4,-19,10
COc1ccc(NS(=O)(=O)c2ccc(N3CCOCC3)c(NC(=O)c3ccco3)c2)cc1,-2,-7,30,1,6
O=C(NC1CCCCC1)c1n[nH]c2c1CCCCC2,-12,-90,-7,69*,-78
COc1ccc(/C(C#N)=C/c2ccccn2)cc1,33*,79,.,-75,32
N/C(=N\OC(=O)COc1ccc(Cl)cc1Cl)c1ccncc1,8,56,0,-99,71*
Cc1oc(C(=O)O)cc1COc1ccccc1Cl,59*,-10,1,19,-3
O=C(Nc1ccc(F)cc1)c1ccc2c(=O)n3c(nc2c1)CCCCC3,17,68,-1,-5,57*
Cc1ccc(NC(=O)COc2ccc3c(c2)CCC3)nc1,?,94*,.,-121,17
COC(=O)C1CCCCN1C(=O)c1cc(COc2cccc3cnccc23)on1 (centres undefined),-6,-2,-4,64*,-25
CC(=O)c1ccc(OCc2cc(=O)n3ccsc3n2)cc1,11,48,.,-17,.
CCN(C1CCCCC1)S(=O)(=O)c1ccc(S(=O)(=O)N(CC(=O)Nc2ccccc2)C2CC2)cc1,.,-3,-1,75*,4
Brc1ccc(-c2csc(-c3c[nH]c4ccccc34)n2)cc1,-2,20,3,.,67*
COC(=O)c1ccc(Nc2nnc(-c3ccc(C)c(S(=O)(=O)NCC4CCCO4)c3)c3ccccc23)cc1 (centres undefined),-7,13,250*,-14,22
CCOC(=O)C(C)N1C(=O)S/C(=C/c2cc(C)n(-c3ccccn3)c2C)C1=O (centres undefined),47*,34,-4,-49,21
N#CCC(=O)N/N=C/c1ccc(OCc2ccccc2)cc1,8,29,2,-6,4
SMILES,Wnt bcat act,MITF act,miR-122 sensor,HIV Env fusion,esBAF inh
COc1cc(C2C(C#N)=C(N)OC3=C2C(=O)CC(C)(C)C3)cc([N+](=O)[O-])c1O (centres undefined),40*,-7,.,26,.
Cc1cccc(NC(=O)Nc2ccc3c(c2)CCC3)c1,22,?,.,-36,.
N#CC(=C1CCCC1)c1nc(-c2ccccc2O)cs1,.,68,-4,.,.
Clc1ccc2oc(-c3ccccc3)cc(=NCCCN3CCOCC3)c2c1,57*,103*,.,-131,.
O=C(Nc1cccnc1)c1cc(-c2ccccc2)on1,2,1,-2,6,-1
Cc1ccc2c(CN3CCC(C)CC3)cc(=O)oc2c1C,4,93*,-8,-25,?
O=C(Nc1ccc2c(c1)oc1ccccc12)C1CC1,0,.,18,.,59*
COc1ccc(C2=NCCn3nc4cc([N+](=O)[O-])ccc4c32)cc1,-4,1,-2,-5,3
Nc1ccc2c(c1)C(=O)c1ccccc1C2=O,40*,104*,-8,-52,69*
C=C(C)C(=O)Nc1cccc(C2=NOC3(C2)C[C@@H](C(N)=O)N(C(=O)[C@H]2CCC(=O)N2)C3)c1 (some centres undefined),-1,-4,1,.,3
COc1ccc(-c2csc(N3C(=O)CNC3=S)n2)cc1,21,0,.,-18,.
O=S(=O)(c1ccccc1)[C@@]1(c2ccccc2)C[C@@H]2ON=C(c3cccc(Br)c3)[C@@H]2C1,1,-17,-9,79*,1
O=C(CCN1CCCCC1)NCC[C@H]1CC[C@@H](NC(=O)C2CCCC2)[C@@H](CO)O1,.,.,.,-6[16.7 µM],3
Oc1ccc(/C=N/N=C/c2ccc(O)cc2)cc1,-2,27,13,-10,27
CCN(CC)C(=O)Oc1ccc2c(=O)c(-c3ccc(OC)cc3)c(C)oc2c1,.,-6,-10,12,15
Cn1c(=O)[nH]c2cc3ccccc3cc21,-29,-12,-1,70*,-13
C=CCNC(=O)/C(C#N)=C/c1c(N(Cc2ccccc2)Cc2ccccc2)nc2ccccn2c1=O,-1,-8,36,23,.
COC(=O)c1c(-c2ccc(F)cc2)csc1NC(=O)c1ccco1,.,118*,-4,.,.
CN(C)CC(=O)Nc1ccc2c(c1)[C@@H]1C[C@H](CC(=O)NCc3cc(F)ccc3F)O[C@H](CO)[C@@H]1O2,.,.,5[16.7 µM],1[16.7 µM],-2
O=C(C[C@@H]1CC[C@H]2[C@@H](COC[C@@H](O)CN2Cc2cccc(C(F)(F)F)c2)O1)NCCc1ccncc1,.,.,-8[16.7 µM],-1[16.7 µM],7
O=C(Nc1ccc(NC(=O)C2CC2)cn1)c1ccccc1Cl,37*,35,2,-33,42*
C[C@@H]1CCCCO[C@@H](CN(C)Cc2ccccc2)[C@@H](C)CN([C@@H](C)CO)C(=O)c2cc(NC(=O)Nc3ccc(F)cc3)ccc2O1,.,.,2[16.7 µM],-28[16.7 µM],1
CCOC(=O)c1cc2ccc3ccccc3c2s1,.,53,2,.,75*
CC(C)c1ccc(NC(=S)NCc2cccs2)cc1,1,38,102*,-92,34
COC(=O)c1ccc(NC(=S)NC(=O)C2CCC2)cc1,3,11,1,-28,.
CCCCCCCCN1C(=O)[C@H](CC(=O)N2CCCCC2)C[C@@]2(C(=O)OCC)CCCC=C12,-4,.,.,89*,.
COC(=O)C1CCCCN1C(=O)c1cc(COc2cccc3cccnc23)on1 (centres undefined),-5,0,-3,-24,.
